“And” between values parts separate entries of the source, which are not always exact repeats. Equal values may be shown once. Results filed as inconclusive are left out. Some compounds were tested as several samples or in several runs, with calls that do not always agree. The source made the active and inactive calls. Calls follow the shape of the dose curve; as a rule, active = well fitted curve in the direction sought with a large enough effect in the repeat runs; inconclusive = weak or mixed curves; inactive = no such curve, though single readings can be large; an effect the other way counts as inactive or inconclusive.

Experiment [1] is described as follows: Caspase-3/7 induction in HepG2 cells by small molecules, qHTS assay (AID 1346978). Also: nearly all actives have a fitted effect of over 15% in size. Also: potency is read from the fitted curve at half-maximal effect. The gist of the method:
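Caspase-3/7 induction was measured by Caspase-Glo 3/7 luminescence (30 min, room temperature) after a 17 hr compound exposure of wild-type HepG2 cells seeded at 2,000 per well and pre-incubated 5 hr.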
For orientation: In qHTS, concentration-response curves come from the screen itself.

Experiment [2] can be described thus: Caspase-3/7 induction in CHO-K1 cells by small molecules, qHTS assay (AID 1346980). Also: nearly all actives have a fitted effect of over 15% in size. The gist of the method: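 Luminescent Caspase-Glo 3/7 read (30min, room temperature) quantified apoptosis induction. Cells were wild-type CHO-K1, treated with compound for 17hr at 37 C and 5% CO2.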
Experiment [3] can be described thus: Caspase-3/7 induction in HepG2 cells by small molecules, qHTS cell viability counter screen (AID 1346981). Also: nearly all actives have a fitted effect of over 30% in size. Also: potency is read from the fitted curve at half-maximal effect. The gist of the method:
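Steps: seed 2,000 HepG2 cells per well; incubate 5 hr at 37 C; pin-add compounds in DMSO; incubate 16 hr; add CellTiter-Fluor; after 1 hr at 37 C and 5% CO2, read fluorescence.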

In experiment [4] the target is Nuclear receptor subfamily 1 group I member 2 (Homo sapiens) (UniProt O75469). Put plainly: Human pregnane X receptor (PXR) small molecule agonists, qHTS assay (AID 1346982). Also: nearly all actives have a fitted effect of over 35% in size. Also: potency is read from the fitted curve at half-maximal effect. Put shortly:
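Agonist mode qHTS: PXR-Luc HepG2 cells plated 5 hr before DMSO-dissolved compounds were pinned in, cultured 24 hr at 37 C, 5% CO2; ONE-Glo luminescence readout.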

For experiment [5], the target named is Cytochrome P450 2D6 (Homo sapiens) (UniProt P10635). Nature of the experiment: Cytochrome P450 Family 2 Subfamily D Member 6 (CYP2D6) small molecule antagonists: luciferase reporter qHTS assay (AID 1671196). Also: nearly all actives have a fitted effect of over 50% in size. Also: potency is read from the fitted curve at half-maximal effect. Put shortly:
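P450-Glo format: CYP2D6 converts a proluciferin substrate to luciferin in an NADPH-driven reaction lasting 1 h at room temperature. Light output, proportional to CYP2D6 activity, reflects interference by test chemicals.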

Experiment [6] addresses Cytochrome P450 2C19 (Homo sapiens) (UniProt P33261). Nature of the experiment: Cytochrome P450 Family 2 Subfamily C Member 19 (CYP2C19) small molecule antagonists: luciferase reporter qHTS assay (AID 1671197). Also: nearly all actives have a fitted effect of over 65% in size. Also: potency is read from the fitted curve at half-maximal effect. Put shortly: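 Inhibition of CYP2C19 was scored from loss of luminescence in a P450-Glo proluciferin substrate assay, NADPH-started and run 1 h at 37C, with ketoconazole as positive control.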
For orientation: In a reporter assay the amount or activity of a reporter protein is the signal.

Experiment [7] deals with Cytochrome P450 2C9 (Homo sapiens) (UniProt P11712). Nature of the experiment: Cytochrome P450 Family 2 Subfamily C Member 9 (CYP2C9) small molecule antagonists: luciferase reporter qHTS assay (AID 1671198). Also: nearly all actives have a fitted effect of over 50% in size. Also: potency is read from the fitted curve at half-maximal effect. The gist of the method: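 Enzyme-substrate mix preincubated with compound 10 min at room temperature; reaction started with NADPH regeneration solution, 1 h 37C. Luminescent luciferin product read after 20 min detection reagent.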

The target in experiment [8] is Voltage-gated inwardly rectifying potassium channel KCNH2 (Homo sapiens) (UniProt Q12809). Nature of the experiment: Human Ether-a-go-go-Related Gene (hERG) channel small molecule antagonists: fluorescence cell-based qHTS assay (AID 1671200). Also: nearly all actives have a fitted effect of over 50% in size. Also: potency is read from the fitted curve at half-maximal effect. The gist of the method: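 First, 1000 cells per well are seeded and cultured overnight at 37 C. Next, FluxOR II dye is loaded for 1 h at room temperature, protected from light. After 10 more minutes, stimulus is added and fluorescence is read.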
For orientation: hERG is a cardiac potassium channel; its block is linked to QT prolongation.

In experiment [9] the target is Cytochrome P450 1A2 (Homo sapiens) (UniProt P05177). Nature of the experiment: Cytochrome P450 Family 1 Subfamily A Member 2 (CYP1A2) small molecule antagonists: luciferase reporter qHTS assay (AID 1671199). Also: nearly all actives have a fitted effect of over 50% in size. Also: potency is read from the fitted curve at half-maximal effect. The gist of the method:
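Inhibition of CYP1A2 conversion of proluciferin to luciferin, detected by luminescence. Reaction run 1 h at room temperature with NADPH regeneration after brief compound preincubation.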

Experiment [10] concerns the target Cytochrome P450 3A4 (Homo sapiens) (UniProt P08684). Put plainly: Cytochrome P450 Family 3 Subfamily A Member 4 (CYP3A4) small molecule antagonists: luciferase reporter qHTS assay (AID 1671201). Also: nearly all actives have a fitted effect of over 50% in size. Also: potency is read from the fitted curve at half-maximal effect. Put shortly:
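Enzyme and proluciferin substrate are mixed with test chemicals for 10 min, then NADPH regeneration system drives turnover for 1 h at room temperature. A detection reagent halts the reaction; luminescence after 20 min gives relative activity.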

Experiment [11] concerns the target Nuclear receptor subfamily 1 group I member 2 (Homo sapiens) (UniProt O75469). Nature of the experiment: CYP3A4 induction through human pregnane X receptor (PXR) by small molecules, qHTS assay (AID 1346984). Also: nearly all actives have a fitted effect of over 40% in size. The gist of the method: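 Steps: seed DPX-2 cells, 5 hr at 37C; pin-transfer compounds; 24 hr at 37C; add Luciferin-IPA (3uM final), 3 hr at 37C; add One-Glo, 30 min RT; read luminescence.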

Experiment [12] shares this target. Put plainly: Human pregnane X receptor (PXR) activation by small molecules, qHTS assay (AID 1346985). Also: nearly all actives have a fitted effect of over 40% in size. Also: potency is read from the fitted curve at half-maximal effect. Put shortly:
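DPX-2 cells (HepG2 co-transfected with a PXR response element and a CYP3A4-promoter luciferase construct) were seeded at 2,000 per well, rested 5 hr at 37C, then exposed to DMSO-dissolved compounds for 24 hr. Activation was read as luciferase luminescence.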

Cytochrome P450 1A2 (Homo sapiens), sequence (P05177 whole entry, looked up): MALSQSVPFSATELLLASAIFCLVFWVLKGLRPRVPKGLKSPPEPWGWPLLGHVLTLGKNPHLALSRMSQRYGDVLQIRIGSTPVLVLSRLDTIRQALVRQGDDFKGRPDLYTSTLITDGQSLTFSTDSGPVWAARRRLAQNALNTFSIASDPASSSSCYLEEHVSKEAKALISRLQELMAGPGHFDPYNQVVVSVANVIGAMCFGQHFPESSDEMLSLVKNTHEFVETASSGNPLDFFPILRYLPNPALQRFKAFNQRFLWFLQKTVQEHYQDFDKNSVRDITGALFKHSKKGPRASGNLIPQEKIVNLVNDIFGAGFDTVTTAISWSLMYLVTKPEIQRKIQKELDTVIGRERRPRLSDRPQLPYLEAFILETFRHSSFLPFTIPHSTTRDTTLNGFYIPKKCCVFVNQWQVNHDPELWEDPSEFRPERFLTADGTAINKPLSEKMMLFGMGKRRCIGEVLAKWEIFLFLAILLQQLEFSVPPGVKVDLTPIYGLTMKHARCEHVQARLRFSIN
Cytochrome P450 2D6 (Homo sapiens), sequence (P10635 whole entry, looked up): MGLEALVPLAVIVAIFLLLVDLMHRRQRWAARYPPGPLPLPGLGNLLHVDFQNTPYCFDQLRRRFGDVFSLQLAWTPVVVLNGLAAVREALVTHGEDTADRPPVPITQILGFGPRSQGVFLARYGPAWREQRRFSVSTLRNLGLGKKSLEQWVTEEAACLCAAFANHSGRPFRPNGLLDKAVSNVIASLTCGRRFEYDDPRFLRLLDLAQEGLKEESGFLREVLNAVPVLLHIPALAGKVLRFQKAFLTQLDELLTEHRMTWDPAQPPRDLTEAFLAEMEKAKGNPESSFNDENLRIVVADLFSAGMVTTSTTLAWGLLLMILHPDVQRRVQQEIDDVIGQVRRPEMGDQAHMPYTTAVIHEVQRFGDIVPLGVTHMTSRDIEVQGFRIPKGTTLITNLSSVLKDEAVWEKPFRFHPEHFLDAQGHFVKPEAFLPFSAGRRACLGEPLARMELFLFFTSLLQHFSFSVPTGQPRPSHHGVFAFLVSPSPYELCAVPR
Voltage-gated inwardly rectifying potassium channel KCNH2 (Homo sapiens), sequence (Q12809 whole entry, looked up): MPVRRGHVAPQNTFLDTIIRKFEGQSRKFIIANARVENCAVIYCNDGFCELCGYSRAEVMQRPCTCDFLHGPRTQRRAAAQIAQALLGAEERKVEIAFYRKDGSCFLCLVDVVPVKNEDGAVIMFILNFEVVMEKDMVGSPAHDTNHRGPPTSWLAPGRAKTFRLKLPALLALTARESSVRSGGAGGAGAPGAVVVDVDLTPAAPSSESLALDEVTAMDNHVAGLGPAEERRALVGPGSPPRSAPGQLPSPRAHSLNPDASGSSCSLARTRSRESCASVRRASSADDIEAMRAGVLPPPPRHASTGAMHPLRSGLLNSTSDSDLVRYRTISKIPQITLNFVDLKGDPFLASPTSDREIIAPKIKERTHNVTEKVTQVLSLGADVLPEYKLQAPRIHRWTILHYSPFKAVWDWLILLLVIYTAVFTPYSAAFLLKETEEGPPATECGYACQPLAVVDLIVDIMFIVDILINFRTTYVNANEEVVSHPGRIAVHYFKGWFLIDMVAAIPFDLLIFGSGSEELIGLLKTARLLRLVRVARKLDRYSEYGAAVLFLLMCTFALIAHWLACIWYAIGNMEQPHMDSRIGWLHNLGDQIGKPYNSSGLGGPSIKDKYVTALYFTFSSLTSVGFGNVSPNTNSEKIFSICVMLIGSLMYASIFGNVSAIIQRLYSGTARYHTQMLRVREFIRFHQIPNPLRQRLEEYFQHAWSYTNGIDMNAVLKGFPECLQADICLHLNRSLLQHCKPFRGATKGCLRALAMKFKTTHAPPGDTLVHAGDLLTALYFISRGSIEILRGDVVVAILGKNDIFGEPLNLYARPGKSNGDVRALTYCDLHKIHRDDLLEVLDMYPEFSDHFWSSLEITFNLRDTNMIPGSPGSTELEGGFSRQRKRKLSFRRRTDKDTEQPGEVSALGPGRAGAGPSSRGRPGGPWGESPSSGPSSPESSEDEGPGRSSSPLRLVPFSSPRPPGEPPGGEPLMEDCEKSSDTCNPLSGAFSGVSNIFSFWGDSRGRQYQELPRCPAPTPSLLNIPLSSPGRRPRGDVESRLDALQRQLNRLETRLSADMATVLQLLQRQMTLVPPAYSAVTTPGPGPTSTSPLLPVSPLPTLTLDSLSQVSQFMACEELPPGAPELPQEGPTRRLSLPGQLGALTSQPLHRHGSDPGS
Cytochrome P450 2C9 (Homo sapiens), sequence (P11712 whole entry, looked up): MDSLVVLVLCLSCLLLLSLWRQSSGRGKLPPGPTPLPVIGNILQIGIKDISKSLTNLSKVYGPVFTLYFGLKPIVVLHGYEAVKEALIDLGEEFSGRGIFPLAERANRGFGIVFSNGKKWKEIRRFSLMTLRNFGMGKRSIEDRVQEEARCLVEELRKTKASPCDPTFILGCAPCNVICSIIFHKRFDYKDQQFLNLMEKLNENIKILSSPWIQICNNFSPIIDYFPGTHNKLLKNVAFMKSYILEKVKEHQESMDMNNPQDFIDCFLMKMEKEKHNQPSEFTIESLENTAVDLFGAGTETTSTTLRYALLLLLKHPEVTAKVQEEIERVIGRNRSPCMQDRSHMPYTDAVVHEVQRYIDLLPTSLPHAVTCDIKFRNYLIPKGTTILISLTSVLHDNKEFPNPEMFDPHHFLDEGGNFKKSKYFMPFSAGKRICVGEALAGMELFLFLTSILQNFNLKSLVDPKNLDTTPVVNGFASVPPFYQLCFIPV
Cytochrome P450 3A4 (Homo sapiens), sequence (P08684 whole entry, looked up): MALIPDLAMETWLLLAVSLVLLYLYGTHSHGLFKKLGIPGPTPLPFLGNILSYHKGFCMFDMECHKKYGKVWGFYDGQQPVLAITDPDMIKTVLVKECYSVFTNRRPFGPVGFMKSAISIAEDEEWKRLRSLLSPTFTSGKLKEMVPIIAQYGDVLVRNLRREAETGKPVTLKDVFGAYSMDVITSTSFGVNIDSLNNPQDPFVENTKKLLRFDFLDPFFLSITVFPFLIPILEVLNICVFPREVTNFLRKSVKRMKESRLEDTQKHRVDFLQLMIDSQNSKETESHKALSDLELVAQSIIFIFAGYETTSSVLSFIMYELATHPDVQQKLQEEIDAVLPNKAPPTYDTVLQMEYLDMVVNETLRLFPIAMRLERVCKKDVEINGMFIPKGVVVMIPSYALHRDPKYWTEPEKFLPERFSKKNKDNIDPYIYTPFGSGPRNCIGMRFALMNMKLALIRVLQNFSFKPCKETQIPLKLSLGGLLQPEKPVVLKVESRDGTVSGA
Cytochrome P450 2C19 (Homo sapiens), sequence (P33261 whole entry, looked up): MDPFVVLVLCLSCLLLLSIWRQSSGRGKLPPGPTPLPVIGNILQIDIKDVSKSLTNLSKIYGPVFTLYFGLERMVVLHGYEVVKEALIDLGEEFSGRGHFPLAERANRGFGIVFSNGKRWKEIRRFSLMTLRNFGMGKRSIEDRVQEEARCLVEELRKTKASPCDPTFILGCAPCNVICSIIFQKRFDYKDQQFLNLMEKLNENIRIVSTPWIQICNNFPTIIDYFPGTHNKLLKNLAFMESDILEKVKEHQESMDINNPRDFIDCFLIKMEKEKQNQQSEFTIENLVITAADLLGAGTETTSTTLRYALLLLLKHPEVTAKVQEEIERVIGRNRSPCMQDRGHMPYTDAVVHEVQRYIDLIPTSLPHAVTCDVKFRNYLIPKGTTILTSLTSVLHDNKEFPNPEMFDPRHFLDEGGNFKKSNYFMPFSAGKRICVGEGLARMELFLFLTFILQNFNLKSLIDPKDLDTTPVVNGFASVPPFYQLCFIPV

Take `O=c1cc(-c2ccc(O)cc2)oc2cc(O)cc(O)c12`: the Potency result in experiment [1], in experiment [2] and in [8] was “inactive” each time. Further, the Potency in experiment [3] was 27.7 µM (active) and 61.1 µM (active); in experiment [4] it was 24.7 µM (active) and 24.3 µM (active); in [5], 64.1 µM (active); in [6], 32.1 µM (active) and 39.9 µM (active); in experiment [7] it was 36.1 µM (active) and 39.9 µM (active).

Take `CN(C)c1ccc(SC#N)cc1`: the Potency entry in experiment [1], in experiment [2], in experiment [3], in experiment [8] and in experiment [10] was “inactive” in each case. Moreover, the Potency in experiment [4] is 9.69 µM (active); in [5], 31.7 µM (active); in experiment [6] it was 35.6 µM (active); in experiment [7], 17.8 µM (active); in experiment [9] it was 5.64 µM (active).

For `Cc1ccc(O)c(C(C)(C)C)c1`, the Potency is 61 µM (active) in experiment [1]; 35.5 µM (active) and 35.6 µM (active) in experiment [6]. Also, the Potency result in [2], in experiment [3], in experiment [4], in experiment [5] and in experiment [8] was “inactive” in each case.

Consider `c1ccc(CSCc2ccccc2)cc1`, for which the Potency entry in [1], in experiment [2], in [3] and in experiment [10] was “inactive” throughout. The Potency in experiment [4] is 27.2 µM (active); in experiment [6], 2.82 µM (active); in experiment [7], 35.5 µM (active); in [9] it was 31.6 µM (active).

For the compound `Cc1ccc2oc(CN(Cc3ccccc3)C(=O)Nc3c(F)cc(F)cc3F)c(-c3ccc(Cl)cc3)c2c1`, the Potency result in experiment [1], in [2] and in experiment [3] was “inactive” in each case. Further, the Potency is 3.74 µM (active) in [4]; 0.194 µM (active) in [5]; 10.9 µM (active) in experiment [6]; 4.34 µM (active) in [7]; 54.6 µM (active) in [9]; 2.44 µM (active) in experiment [10].

As for `Cc1cccc(CN2CCN(C(c3ccccc3)c3ccc(Cl)cc3)CC2)c1` (stereo not drawn), the Potency entry in [1], in experiment [2], in [3], in experiment [4], in experiment [11] and in [12] was “inactive” each time. In addition, in [9], the Potency result is “inactive”. Besides, the Potency in [5] was 3.09 µM (active); in experiment [6], 8.71 µM (active); in [7], 13.8 µM (active); in experiment [8], 2.39 µM (active).

For `CCOC(=O)O[C@]1(C(=O)OCCl)CC[C@H]2[C@@H]3CCC4=CC(=O)C=C[C@]4(C)[C@H]3[C@@H](O)C[C@@]21C`, the Potency result in [1], in [2], in experiment [3], in experiment [11], in experiment [5] and in [9] was “inactive” each time. The Potency result in experiment [8] was “inactive”. The Potency in experiment [4] was 5.96 µM (active); in [12], 14.1 µM (active).

For `Cc1cccc(S(=O)(=O)O)c1C`, the Potency result in [1], in experiment [2], in experiment [3], in experiment [4], in [5] and in [6] was “inactive” each time. Further, the Potency entry in experiment [9] and in [10] was “inactive” throughout.

On to `CCCCC(CC)COP(=O)(O)OCC(CC)CCCC` (stereo not drawn), for which the Potency entry in [1], in [2], in [3], in experiment [9] and in [10] was “inactive” throughout. The Potency in experiment [4] was 61.3 µM (active) and 54.5 µM (active); in experiment [5], 50.2 µM (active); in [6], 31.8 µM (active) and 31.7 µM (active); in experiment [7], 22.5 µM (active) and 17.8 µM (active).

Regarding `O=C1C=CC(=O)N1c1ccc(Cc2ccc(N3C(=O)C=CC3=O)cc2)cc1`, the Potency entry in experiment [1], in experiment [2] and in experiment [5] was “inactive” in each case. Moreover, the Potency in [3] is 68.6 µM (active); in [4], 4.86 µM (active); in experiment [6], 7.96 µM (active); in experiment [7] it was 5.64 µM (active); in experiment [9] it was 20 µM (active); in experiment [10], 35.6 µM (active).

Turning to `[Cl][Bi]([Cl])([c]1ccccc1)([c]1ccccc1)[c]1ccccc1`, the Potency result in experiment [1] and in experiment [2] was “inactive” each time. Moreover, the Potency is 68.2 µM (active) in experiment [3]; 0.483 µM (active) in experiment [4]; 6.29 µM (active) in experiment [5]; 0.445 µM (active) in [6]; 1.12 µM (active) in experiment [7]; 19.9 µM (active) in experiment [9]. Also, the Potency in experiment [8] was 13.7 µM (active); in experiment [10], 8.88 µM (active).

For the compound `CC[C@H](c1ccc(O)cc1)[C@@H](CC)c1ccc(O)cc1`, the Potency entry in [1], in experiment [2], in [3], in experiment [11], in [5] and in experiment [9] was “inactive” in each case. Further, the Potency was 61.1 µM (active) in [4]; 79.6 µM (active) and inactive in experiment [6]; 39.9 µM (active) and 30.9 µM (active) in experiment [7].

`Oc1ccc2c(c1)-c1ccccc1C2`: the Potency result in [1], in experiment [2], in experiment [3], in experiment [5] and in [8] was “inactive” each time. For the same compound, the Potency is 68.6 µM (active) in experiment [4], 39.9 µM (active) in [6], 39.9 µM (active) in [7] and 5.03 µM (active) in [9].

Regarding `CCCCCCCCCCCCCCCS(=O)(=O)Oc1ccccc1`, the Potency entry in [1], in experiment [2], in [3], in [4], in [5] and in [9] was “inactive” in each case. The Potency result in experiment [8] and in experiment [10] was “inactive” each time. For the same compound, in experiment [6], the Potency is 4.36 µM (active).

As to `O=[N+]([O-])c1cc(Cl)c(Cl)c(Cl)c1Cl`, the Potency result in experiment [1], in experiment [2], in experiment [3], in experiment [5], in experiment [8] and in experiment [10] was “inactive” in each case. The Potency in [4] is 60.9 µM (active); in experiment [9] it was 2.24 µM (active).

With `COc1ccc(-c2ccc3cc(C(=O)O)ccc3c2)cc1C12CC3CC(CC(C3)C1)C2`, the Potency result in experiment [1], in experiment [2], in [3], in [4], in experiment [11] and in [12] was “inactive” in each case. Further, the Potency result in [7], in experiment [9], in experiment [8] and in experiment [10] was “inactive” throughout.

Turning to `CCC(C)(C)C1CCCCC1OC(C)=O` (stereo not drawn), the Potency entry in experiment [1], in experiment [2], in experiment [3], in experiment [4], in [5] and in experiment [6] was “inactive” throughout. Further, the Potency entry in experiment [8] and in experiment [10] was “inactive” each time.

Consider `Clc1ccc(C(Cn2ccnc2)OCc2ccc(Sc3ccccc3)cc2)c(Cl)c1` (stereo not drawn), for which the Potency result in experiment [1], in experiment [2] and in [3] was “inactive” throughout. Also, the Potency in experiment [4] is 26.6 µM (active); in [5], 0.389 µM (active); in experiment [9], 15.5 µM (active); in experiment [8], 9.52 µM (active).

The values are drawn from PubChem BioAssay (Tox21).
